Source: PubChem
This is a sample that favours compounds with a hit; in the whole collection about 3.5% have one here.
BoNT F protease: BoNT/F light chain protease inhibitors, primary screen, biochemical, flow cytometry, MLPCN library; 360,000 tested, 0.22% active; Multiplex microsphere protease cleavage assay; Botulinum neurotoxin type F light chain protease (Clostridium botulinum); inhibition, % at 10 µM; AID 588497, 2011; in the data active = inhibition above about 35%, passing the limit was not always enough; inconclusive = no clear call, values can overlap the other calls
Anthrax LF inh2: Bacillus anthracis LF protease inhibitors, primary screen, biochemical, multiplex microsphere, MLPCN library. Lethal factor (Bacillus anthracis), P15917. multiplex microsphere protease cleavage assay. inhibition, % at 10 µM. 360,000 tested, 0.12% active. AID 588501, 2011
Target sequence (P15917 whole entry, looked up): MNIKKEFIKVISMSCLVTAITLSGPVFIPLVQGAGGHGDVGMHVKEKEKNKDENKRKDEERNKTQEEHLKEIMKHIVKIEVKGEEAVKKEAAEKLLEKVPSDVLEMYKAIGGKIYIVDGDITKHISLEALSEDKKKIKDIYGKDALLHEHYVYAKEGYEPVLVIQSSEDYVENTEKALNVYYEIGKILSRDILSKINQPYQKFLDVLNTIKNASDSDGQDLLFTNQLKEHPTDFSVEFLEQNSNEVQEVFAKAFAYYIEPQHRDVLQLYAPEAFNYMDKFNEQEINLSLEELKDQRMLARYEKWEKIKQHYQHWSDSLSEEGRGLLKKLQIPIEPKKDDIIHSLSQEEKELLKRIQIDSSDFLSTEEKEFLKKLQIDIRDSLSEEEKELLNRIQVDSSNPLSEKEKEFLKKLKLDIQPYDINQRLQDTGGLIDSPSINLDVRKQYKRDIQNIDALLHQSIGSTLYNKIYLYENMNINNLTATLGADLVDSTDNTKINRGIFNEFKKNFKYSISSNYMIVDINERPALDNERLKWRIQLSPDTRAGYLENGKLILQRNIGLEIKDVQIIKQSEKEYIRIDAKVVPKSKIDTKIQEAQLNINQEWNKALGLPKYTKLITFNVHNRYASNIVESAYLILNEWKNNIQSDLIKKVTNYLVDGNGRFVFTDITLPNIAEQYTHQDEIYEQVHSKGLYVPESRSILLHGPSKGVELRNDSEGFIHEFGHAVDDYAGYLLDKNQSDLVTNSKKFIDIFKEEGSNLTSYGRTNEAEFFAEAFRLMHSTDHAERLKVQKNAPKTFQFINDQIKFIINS
BoNT A protease: BoNT/A light chain protease inhibitors, primary screen, biochemical, flow cytometry, MLPCN library; Botulinum neurotoxin type A light chain protease (Clostridium botulinum A str. ATCC 3502); multiplex microsphere protease substrate cleavage; inhibition, % at 10 µM; 360,000 tested, 0.17% active
Bead autofluor: compound fluorescence in toxin protease inhibitor counterscreen; compound autofluorescence counterscreen, microsphere flow cytometry; stronger effect = higher value; fluorescence intensity (test concentration not listed); 360,000 tested, 3.1% active; in the data active = fluorescence intensity above about 16000; inconclusive = no clear call, values can overlap the other calls
Large screens that a line does not name were inactive. Rule as the data show it, unless noted: active = inhibition above about 30%; inconclusive = no clear call, values can overlap the other calls; inactive = below that.

CCCNC(=O)c1c(N)n(-c2cccc(OC)c2)c2nc3ccccc3nc12	BoNT A protease inconclusive, Bead autofluor 20561
O=C(CCn1c(=S)oc2ccccc21)NC1CCCCCC1	none
COc1ccc(NC(=O)C2CCCN(c3c4c(nc5ncnn35)CCC4)C2)cc1 (stereo not drawn)	Bead autofluor 23021
O=[N+]([O-])c1cc(/C=N\Nc2nc(-c3ccccc3)cs2)ccc1O	none
COc1ccc(C(=O)NCc2ccncc2)cc1OC	none
Cc1cccc(C(=O)NCCc2nnc(SCC(=O)Nc3nc(C)cs3)n2C)c1	BoNT A protease inconclusive, Bead autofluor 16360
Cc1ccc(NC(=S)NCCN2CCOCC2)cc1C	Bead autofluor 20237
Cc1c(N=Cc2cc3c(cc2Cl)OCO3)c(=O)n(-c2ccccc2)n1C	Bead autofluor 23177
COc1ccc(OC)c(NC(=O)C2CCN(c3cc(-c4ccccc4)nc4ncnn34)CC2)c1	Bead autofluor 22638
CC(C)(C)NC(=O)CSc1nnc(-c2ccco2)n1Cc1ccco1	Bead autofluor 16522
Cc1ccccc1OCc1nc2ccc(S(=O)(=O)N3CCOCC3)cc2[nH]1	Bead autofluor 22238
COc1ccccc1S(=O)(=O)Cc1ccc(C(=O)N2CCN(c3ccccc3)CC2)o1	Bead autofluor 21717
O=C(CCN1CCCCC1)c1ccccc1	BoNT A protease inconclusive, Bead autofluor 16441
CC(=O)OC1CSC2c3ccccc3C(=O)N2Cc2sccc21 (stereo not drawn)	none
Nc1nnc(-c2ccccc2)s1	Bead autofluor 23348
COc1ccc(NC(=O)CN2CCN(CC(=O)Nc3ccccc3Cl)CC2)c(OC)c1	Bead autofluor 22552
Nc1nnc(-c2cc3ccccc3oc2=O)s1	none
O=C(CSc1nnc(Cn2c(=O)sc3ccccc32)n1CCc1ccccc1)N1CCOCC1	Bead autofluor 16901
CCOCCc1nnc(NC(=O)Cc2ccc(Br)cc2)s1	Bead autofluor 23584
Cc1cc(Cl)cc(Br)c1OCCCN1C(=O)NC(C)(C)C1=O	Bead autofluor 20662
Cc1ccccc1C(=O)N1CCN(c2ccc(NC(=O)c3ccco3)cc2Cl)CC1	none
CCOc1ccc(NC(=O)C2CC=CCC2C(=O)O)cc1 (stereo not drawn)	Bead autofluor 22332
O=S(=O)(Cc1nnnn1-c1ccccc1)c1ccc(F)cc1	none
Clc1ccc2c(NCc3ccccc3)ccnc2c1	none
O=C(COC(=O)C1CC2C=CC1C2)Nc1ccccc1F (stereo not drawn)	none
O=C(CSc1nnc(Nc2ccccc2F)s1)Nc1cccc(S(=O)(=O)N2CCCCC2)c1	none
Cc1cc(NC(=O)c2cc(-c3ccco3)on2)n(-c2ccccc2)n1	Bead autofluor 23364
Cc1ccc(C)c(N2CN(Cc3ccco3)CNC2=S)c1	none
CCOC(=O)c1c(C)n(CC(COC(C)=O)OC(C)=O)c2ccc(OC(C)=O)cc12 (stereo not drawn)	Bead autofluor 16360
CCOc1ncnc2c1oc1nc(CC(C)C)c3c(c12)CC(C)(C)OC3	Bead autofluor 19881
CCOC(=O)c1sc(NC(=O)CSc2nc3c(cc2C#N)CCCCCC3)c(C#N)c1C	BoNT A protease inconclusive, Bead autofluor 17520
Cc1ccc(OCC(=O)Nc2ccc(Cl)cc2C(=O)c2ccccc2)cc1	none
Cc1nn(Cc2ccccc2)c(Cl)c1C(=O)NCCc1ccccc1	none
CCCN(CCC)C(=O)c1ccccc1C(=O)N(CCC)CCC	none
COc1cc(C(=O)NCC(=O)Nc2ccc(F)c(F)c2)ccc1OCC(=O)N1CCOCC1	none
O=C(COC(=O)C1CCC1)Nc1ccc(Cl)cn1	none
N#CCC1c2ccccc2CCN1C(=O)Nc1cccc(C(F)(F)F)c1 (stereo not drawn)	none
CCN1C(=O)CSc2ccc(C(=O)NC3CCCCC3)cc21	Bead autofluor 20222
COc1cccc(-n2c(O)c(C=NCc3ccc4c(c3)OCO4)c(=O)[nH]c2=O)c1	Bead autofluor 22432
O=C(Nc1ccc2c(c1)OCCO2)N1CCN(Cc2ccccc2)CC1	none
COc1ccc2c(c1)C(C1=C(O)CC(C)(C)CC1=O)C1=C(CC(C)(C)CC1=O)O2 (stereo not drawn)	Bead autofluor 24480
CC(=O)Nc1ccc(OC(=O)c2cccs2)cc1	BoNT A protease inconclusive, Bead autofluor 16646
COc1ccccc1NC(=O)CN1CCN(c2ccccn2)CC1	Bead autofluor 20530
Cc1noc(NS(=O)(=O)c2ccc(NC(=O)COc3ccccc3)cc2)c1C	Bead autofluor 22340
Cc1ccc(NC(=O)c2ccc(-n3cccn3)c([N+](=O)[O-])c2)cc1	Bead autofluor 16419
COc1ccccc1NC(=O)N1CCN(c2ccnc3cc(Cl)ccc23)CC1	none
Cc1ccc(CNC(=O)CN(C)S(=O)(=O)c2ccc(F)cc2)cc1	none
COc1ccc(CCNC(=O)CSc2nnc(C(C)N(C)C)n2Cc2ccccc2)cc1OC (stereo not drawn)	none
CCCCN1C(=O)C(C2c3ccccc3C(=O)N2Cc2ccccc2)C(=O)NC1=S (stereo not drawn)	Bead autofluor 21741
O=C(CSC1=NS(=O)(=O)c2cc(F)ccc2N1)Nc1cccc(F)c1	none
Cc1ccc(NC(=O)C2CC(O)CN2C(=O)OCc2ccccc2)c(C)c1 (stereo not drawn)	none
Cc1ccc(C)c(N(CC(=O)N/N=C/c2ccc(-c3ccc([N+](=O)[O-])cc3)o2)S(=O)(=O)c2ccccc2)c1	Anthrax LF inh2 42, BoNT A protease 50
CC(C)CN(C(=O)C1CCCO1)C1CCS(=O)(=O)C1 (stereo not drawn)	none
Cc1ccc(-c2nnc(SCc3nc4ccccc4[nH]3)n2Cc2ccco2)cc1	none
C=CCNc1nc(N(c2ccccc2)c2ccccc2)nc(-n2ccnc2)n1	Bead autofluor 20613
CCCCCc1cc(O)c2c(C)cc(=O)oc2c1	Bead autofluor 23187
O=C(COC(=O)CC12CC3CC(CC(C3)C1)C2)Nc1ncc(Cl)cc1Cl	Bead autofluor 24856
N#Cc1ccc2sn(-c3ccccc3)c(=O)c2c1	BoNT A protease 32.7
C/C(=N\NC(=O)Cn1nc(C)c([N+](=O)[O-])c1C)c1ccco1	none
Cc1ccc2nc(C(F)(F)F)c(C#N)c(N)c2c1	BoNT A protease inconclusive, Bead autofluor 23566
COc1ccccc1-c1cc(C(=O)Nc2cc(C)nn2-c2ccccc2)no1	Bead autofluor 20928
O=C(CNCCC1=CCCCC1)Nc1ccccc1N1CCCCC1	Bead autofluor 17116
O=C(OCn1ncc(Cl)c(Cl)c1=O)c1ccccc1Cl	Bead autofluor 16218
CCCCn1nnnc1NCc1ccc(N2CCCC2)cc1	none
COc1ccc(C(=O)NCCN2CCOCC2)cc1OC	none
COCCOC(=O)/C(C#N)=C/c1cn(Cc2ccccc2)nc1-c1cccnc1	none
CCCCc1nnc(SC(C)C(=O)Nc2nccs2)n1C (stereo not drawn)	none
